Results published in PubChem BioAssay (NCATS).
Inconclusive results are not listed. Activity calls are given as the source filed them. Unless noted, calls follow the shape of the dose curve; as a rule, active = well fitted curve in the direction sought with a large enough effect; inconclusive = small, poorly fitted or top-dose-only effect, or another doubt; inactive = no such curve, though single readings can be large; an effect the other way counts as inactive or inconclusive.

Columns and labels:
[1] = target: Glucocorticoid receptor (Homo sapiens) (UniProt P04150); test: GR-GFP Redistribution (AID 450;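 active = compounds whose dose series gives a full or clear partial fitted curve of increased nuclear translocation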; also: potency is read from the fitted curve at half-maximal effect); conditions: U2OS GR-GFP nuclear translocation, laser cytometry, 2 h
Sequence of Glucocorticoid receptor (Homo sapiens) (P04150 whole entry, looked up, the tested form may be a part): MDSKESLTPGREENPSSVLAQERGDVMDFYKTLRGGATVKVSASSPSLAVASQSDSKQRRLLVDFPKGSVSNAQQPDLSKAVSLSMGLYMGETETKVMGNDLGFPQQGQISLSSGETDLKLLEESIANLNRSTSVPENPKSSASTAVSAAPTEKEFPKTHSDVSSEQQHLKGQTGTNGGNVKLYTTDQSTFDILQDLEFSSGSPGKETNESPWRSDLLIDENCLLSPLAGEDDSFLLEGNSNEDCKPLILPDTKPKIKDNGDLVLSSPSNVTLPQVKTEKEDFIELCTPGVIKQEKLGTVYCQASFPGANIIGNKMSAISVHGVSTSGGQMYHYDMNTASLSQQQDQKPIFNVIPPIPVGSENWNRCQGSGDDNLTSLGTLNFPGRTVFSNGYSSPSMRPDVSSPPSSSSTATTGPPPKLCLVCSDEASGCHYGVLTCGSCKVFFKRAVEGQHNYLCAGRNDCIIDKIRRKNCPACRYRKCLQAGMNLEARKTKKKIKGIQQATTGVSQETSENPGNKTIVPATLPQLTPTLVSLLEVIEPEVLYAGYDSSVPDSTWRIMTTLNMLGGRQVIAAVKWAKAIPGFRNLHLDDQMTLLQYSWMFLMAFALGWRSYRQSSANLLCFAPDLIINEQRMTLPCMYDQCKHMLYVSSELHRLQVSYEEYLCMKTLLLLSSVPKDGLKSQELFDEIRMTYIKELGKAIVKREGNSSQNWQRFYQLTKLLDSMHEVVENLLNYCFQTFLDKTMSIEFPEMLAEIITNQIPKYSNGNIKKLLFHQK

[2] = target: Glucocorticoid receptor (Homo sapiens) (UniProt P04150); test: GR-EFC Redistribution (AID 451; calls by dose curve; also: potency is read from the fitted curve at half-maximal effect); conditions: CHO-K1 GR-EFC translocation, beta-gal luminescence, 2 h
Summary of the method: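 Translocation of GR-ED fusion to nuclear EA restores b-gal, read by luminescence after 1 h room-temperature detection. Engineered CHO-K1 biosensor cells, 1,000/well, exposed 2 h at 37 C to titrations up to 46 uM final.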

[3] = target: Ubiquitin carboxyl-terminal hydrolase 1 (Homo sapiens) (UniProt O94782); test: Inhibitors of USP1/UAF1: Pilot qHTS (AID 504865);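 also: rhodamine fluorescence freed from ubiquitin-rhodamine substrate followed over time; top concentration of the series differs between compounds; nearly all actives have a fitted effect of over 35% in size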
Sequence of Ubiquitin carboxyl-terminal hydrolase 1 (Homo sapiens) (O94782 whole entry, looked up): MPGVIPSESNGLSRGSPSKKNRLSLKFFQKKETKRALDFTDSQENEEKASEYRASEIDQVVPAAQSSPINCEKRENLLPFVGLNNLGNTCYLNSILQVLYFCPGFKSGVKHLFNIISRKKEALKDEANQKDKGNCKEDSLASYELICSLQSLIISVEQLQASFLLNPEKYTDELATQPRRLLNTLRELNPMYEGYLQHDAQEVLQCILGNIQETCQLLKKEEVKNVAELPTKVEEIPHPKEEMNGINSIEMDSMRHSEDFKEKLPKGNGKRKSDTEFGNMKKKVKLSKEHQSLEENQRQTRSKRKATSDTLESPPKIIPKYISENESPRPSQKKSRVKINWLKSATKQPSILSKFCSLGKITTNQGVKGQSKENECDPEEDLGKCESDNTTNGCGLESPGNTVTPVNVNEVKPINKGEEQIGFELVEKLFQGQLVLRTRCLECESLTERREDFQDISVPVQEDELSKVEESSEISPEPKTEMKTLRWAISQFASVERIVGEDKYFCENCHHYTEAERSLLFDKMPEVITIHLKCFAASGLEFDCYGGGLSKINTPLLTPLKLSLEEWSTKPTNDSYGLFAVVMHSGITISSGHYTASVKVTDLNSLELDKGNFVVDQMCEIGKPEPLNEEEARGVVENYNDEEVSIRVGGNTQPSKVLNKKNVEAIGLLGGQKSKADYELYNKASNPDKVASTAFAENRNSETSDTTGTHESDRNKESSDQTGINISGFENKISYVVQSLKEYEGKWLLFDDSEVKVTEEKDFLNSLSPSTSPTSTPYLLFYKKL
Summary of the method: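 Enzyme-free wells gave the negative control, while test wells held 1nM USP1/UAF1 preincubated with compound for 15 min at room temperature. Ub-Rho at 150nM final started the reaction, and fluorescence at 480/540 nm was recorded kinetically.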

[4] = target: DNA dC->dU-editing enzyme APOBEC-3G (Homo sapiens) (UniProt Q9HC16); test: qHTS for inhibitors of Vif-A3G interactions: Validation (AID 588379)
Sequence of DNA dC->dU-editing enzyme APOBEC-3G (Homo sapiens) (Q9HC16 whole entry, looked up): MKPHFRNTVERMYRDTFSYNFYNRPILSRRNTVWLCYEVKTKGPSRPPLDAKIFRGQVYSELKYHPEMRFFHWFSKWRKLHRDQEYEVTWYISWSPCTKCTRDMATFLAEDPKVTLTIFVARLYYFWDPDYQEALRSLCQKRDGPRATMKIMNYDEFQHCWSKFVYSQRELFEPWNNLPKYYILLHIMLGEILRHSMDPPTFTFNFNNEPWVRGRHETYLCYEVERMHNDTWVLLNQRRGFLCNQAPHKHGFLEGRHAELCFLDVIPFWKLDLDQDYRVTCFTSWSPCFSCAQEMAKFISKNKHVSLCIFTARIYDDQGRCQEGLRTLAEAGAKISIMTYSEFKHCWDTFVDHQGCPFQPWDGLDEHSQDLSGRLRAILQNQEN
Summary of the method: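 HeLa cells stably expressing Vif and A3G-eYFP, 700 cells/well, incubated overnight at 37 deg C, then exposed to compound overnight at 37 deg C. Inhibition of Vif-mediated degradation read as increased yellow fluorescence (Ex 488/Em 500-530) by laser-scanning cytometry.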

[5] = Counterscreen qHTS for small molecule stabilizers of the endoplasmic reticulum resident proteome: GLuc-NoTag assay (AID 1508627); also: potency is read from the fitted curve at half-maximal effect
Summary of the method: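 Luminescence of Gaussia luciferase secreted into the medium (coelenterazine, 0.07x final, unlysed cells) was the read-out. Human SH-SY5Y neuroblastoma cells constitutively secreting untagged GLuc received compound for 19 h, then 100 nM thapsigargin for 4 h.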

[6] = Cell Viability qHTS for small molecule stabilizers of the endoplasmic reticulum resident proteome (AID 1508629); conditions: cell viability counter-screen, 100 nM thapsigargin for final 4 h;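 also: potency is read from the fitted curve at half-maximal effect; compound exposure about 46 h in total before the viability read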

Measured: Potency

CN1[C@@H]2CC[C@H]1CC(OC(c1ccc(F)cc1)c1ccc(F)cc1)C2 (stereo partly specified)
active: [5] 44.7 µM | [6] 25.1 µM
inactive: [1] > 46 µM | [2] > 46 µM | [3] | [4]
